Holding throughout (test): log2 ratio of Biotin-Ahx-Ub-VS probe labelling (fragment/DMSO); higher = less target engagement (more negative = stronger competition), active = hit call of the paper (q ≤ 0.05, log2 ratio ≤ -1)
Common to all, as to details: compound concentration: 200 uM; treatment time: 3 h

One test has as its target T1, ALG13 (UniProt Q9NP73).
T1 sequence (whole entry): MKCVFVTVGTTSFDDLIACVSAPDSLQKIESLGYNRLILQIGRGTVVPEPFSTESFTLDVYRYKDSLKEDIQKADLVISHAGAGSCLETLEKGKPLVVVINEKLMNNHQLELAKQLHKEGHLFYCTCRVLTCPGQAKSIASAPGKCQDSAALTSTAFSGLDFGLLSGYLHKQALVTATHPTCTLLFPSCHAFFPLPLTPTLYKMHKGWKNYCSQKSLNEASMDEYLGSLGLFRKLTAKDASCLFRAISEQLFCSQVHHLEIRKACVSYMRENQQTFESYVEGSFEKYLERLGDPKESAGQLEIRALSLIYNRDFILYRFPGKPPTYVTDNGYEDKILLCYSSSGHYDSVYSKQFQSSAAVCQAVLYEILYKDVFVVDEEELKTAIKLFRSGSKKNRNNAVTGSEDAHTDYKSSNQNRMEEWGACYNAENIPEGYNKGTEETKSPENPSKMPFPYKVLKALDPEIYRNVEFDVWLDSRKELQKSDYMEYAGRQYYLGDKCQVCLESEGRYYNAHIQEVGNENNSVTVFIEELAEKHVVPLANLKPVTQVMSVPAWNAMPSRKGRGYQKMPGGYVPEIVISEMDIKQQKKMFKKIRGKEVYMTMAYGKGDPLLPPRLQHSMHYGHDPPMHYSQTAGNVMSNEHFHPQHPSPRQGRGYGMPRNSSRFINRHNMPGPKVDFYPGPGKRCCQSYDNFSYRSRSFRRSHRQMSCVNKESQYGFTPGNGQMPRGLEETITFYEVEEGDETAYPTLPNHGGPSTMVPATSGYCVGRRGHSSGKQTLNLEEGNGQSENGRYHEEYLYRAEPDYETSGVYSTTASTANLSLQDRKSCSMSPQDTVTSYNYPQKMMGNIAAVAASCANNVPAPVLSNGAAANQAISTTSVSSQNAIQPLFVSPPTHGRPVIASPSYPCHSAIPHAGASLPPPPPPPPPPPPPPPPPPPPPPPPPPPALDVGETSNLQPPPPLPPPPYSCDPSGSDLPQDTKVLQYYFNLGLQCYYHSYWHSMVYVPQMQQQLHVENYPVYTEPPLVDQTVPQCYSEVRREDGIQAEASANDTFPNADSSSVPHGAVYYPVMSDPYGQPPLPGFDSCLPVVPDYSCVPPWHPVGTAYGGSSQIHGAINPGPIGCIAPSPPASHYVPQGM
A digest of the protocol: (§1)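 Average log2 ratios of fragment over vehicle were obtained by unpaired t-test from global-median-normalised Spectronaut label-free quantities. Proteins with ≥2 unique peptides were included. HEK293T lysate (495 µg per sample) was treated in triplicate with fragment at 200 µM or vehicle for 3 h, then with Biotin-Ahx-Ub-VS at 0.5 µM final for 1 h, and labelled DUBs were NeutrAvidin-enriched and run by diaPASEF LC-MS/MS.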

The target in another test is ATXN3 (UniProt P54252). A digest of the protocol: as §1
In another test the target is T2, BAP1 (UniProt Q92560).
T2 sequence (whole entry): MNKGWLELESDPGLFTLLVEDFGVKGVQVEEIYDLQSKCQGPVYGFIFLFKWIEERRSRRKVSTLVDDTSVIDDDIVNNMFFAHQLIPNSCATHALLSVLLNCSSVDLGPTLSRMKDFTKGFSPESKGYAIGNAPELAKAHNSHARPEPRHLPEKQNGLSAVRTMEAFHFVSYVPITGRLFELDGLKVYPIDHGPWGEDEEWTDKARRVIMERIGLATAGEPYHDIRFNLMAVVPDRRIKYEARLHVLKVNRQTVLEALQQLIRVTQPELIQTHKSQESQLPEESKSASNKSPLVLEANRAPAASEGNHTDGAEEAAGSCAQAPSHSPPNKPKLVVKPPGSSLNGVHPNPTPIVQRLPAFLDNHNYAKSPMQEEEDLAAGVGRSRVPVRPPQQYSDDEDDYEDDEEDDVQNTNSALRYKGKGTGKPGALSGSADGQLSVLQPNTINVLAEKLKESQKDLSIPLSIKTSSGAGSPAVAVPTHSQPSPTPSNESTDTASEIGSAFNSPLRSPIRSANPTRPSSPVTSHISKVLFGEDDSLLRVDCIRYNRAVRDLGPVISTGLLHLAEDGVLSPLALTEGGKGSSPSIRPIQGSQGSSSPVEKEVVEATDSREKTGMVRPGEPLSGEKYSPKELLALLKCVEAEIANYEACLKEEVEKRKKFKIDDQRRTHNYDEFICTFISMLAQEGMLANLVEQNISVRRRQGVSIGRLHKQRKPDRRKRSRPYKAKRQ
A digest of the protocol: as §1

The next test addresses EIF3F (UniProt O00303). Summed up: as §1
For another test, the target named is EIF3H (UniProt O15372). Summed up: as §1
The target in a further test is T3, FAM105A (UniProt Q9NUU6).
T3 sequence (whole entry): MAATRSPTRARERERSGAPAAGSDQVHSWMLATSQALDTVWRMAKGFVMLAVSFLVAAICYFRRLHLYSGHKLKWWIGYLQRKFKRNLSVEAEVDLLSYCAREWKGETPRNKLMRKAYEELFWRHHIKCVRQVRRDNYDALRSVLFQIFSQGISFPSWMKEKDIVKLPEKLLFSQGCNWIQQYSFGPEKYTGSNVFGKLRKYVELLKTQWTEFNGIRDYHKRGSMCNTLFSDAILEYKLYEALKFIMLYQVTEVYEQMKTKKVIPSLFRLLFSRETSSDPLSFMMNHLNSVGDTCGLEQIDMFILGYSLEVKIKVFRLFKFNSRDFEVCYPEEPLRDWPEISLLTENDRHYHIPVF
Summed up:
as §1

The next test has as its target OTUB1 (UniProt Q96FW1). A digest of the protocol: as §1
For another test, the target named is T4, OTUD4 (UniProt Q01804).
T4 sequence (whole entry): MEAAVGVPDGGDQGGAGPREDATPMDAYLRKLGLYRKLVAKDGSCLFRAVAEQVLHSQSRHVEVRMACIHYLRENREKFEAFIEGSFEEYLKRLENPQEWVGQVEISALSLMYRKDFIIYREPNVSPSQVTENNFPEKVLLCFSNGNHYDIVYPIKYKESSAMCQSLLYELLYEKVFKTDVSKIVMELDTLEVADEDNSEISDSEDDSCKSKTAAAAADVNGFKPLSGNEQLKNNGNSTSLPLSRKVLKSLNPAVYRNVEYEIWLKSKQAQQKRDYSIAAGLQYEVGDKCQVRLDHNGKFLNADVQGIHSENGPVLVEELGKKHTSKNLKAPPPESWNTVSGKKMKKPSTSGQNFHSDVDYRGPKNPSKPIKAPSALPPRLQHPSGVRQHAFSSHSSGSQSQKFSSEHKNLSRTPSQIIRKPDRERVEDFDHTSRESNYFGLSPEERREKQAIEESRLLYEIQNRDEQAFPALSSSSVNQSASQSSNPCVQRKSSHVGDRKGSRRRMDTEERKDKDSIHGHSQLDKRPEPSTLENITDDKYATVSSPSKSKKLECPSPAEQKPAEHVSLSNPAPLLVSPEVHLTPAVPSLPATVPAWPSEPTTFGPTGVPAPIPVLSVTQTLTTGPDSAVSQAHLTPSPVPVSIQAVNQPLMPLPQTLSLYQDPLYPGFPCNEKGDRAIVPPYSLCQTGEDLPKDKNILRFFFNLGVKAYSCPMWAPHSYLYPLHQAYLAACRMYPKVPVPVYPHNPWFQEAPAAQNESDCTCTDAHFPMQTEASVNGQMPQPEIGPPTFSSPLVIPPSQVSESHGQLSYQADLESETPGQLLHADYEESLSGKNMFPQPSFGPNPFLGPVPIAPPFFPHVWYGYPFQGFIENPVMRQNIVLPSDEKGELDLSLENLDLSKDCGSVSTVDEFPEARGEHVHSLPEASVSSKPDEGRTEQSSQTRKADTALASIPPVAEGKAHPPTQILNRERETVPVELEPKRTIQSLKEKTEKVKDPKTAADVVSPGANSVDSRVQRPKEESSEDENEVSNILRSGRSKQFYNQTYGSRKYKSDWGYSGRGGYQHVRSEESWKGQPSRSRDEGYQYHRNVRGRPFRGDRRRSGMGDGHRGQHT
Summed up:
as §1

For another test, the target named is T5, OTUD5 (UniProt Q96G74).
T5 sequence (whole entry): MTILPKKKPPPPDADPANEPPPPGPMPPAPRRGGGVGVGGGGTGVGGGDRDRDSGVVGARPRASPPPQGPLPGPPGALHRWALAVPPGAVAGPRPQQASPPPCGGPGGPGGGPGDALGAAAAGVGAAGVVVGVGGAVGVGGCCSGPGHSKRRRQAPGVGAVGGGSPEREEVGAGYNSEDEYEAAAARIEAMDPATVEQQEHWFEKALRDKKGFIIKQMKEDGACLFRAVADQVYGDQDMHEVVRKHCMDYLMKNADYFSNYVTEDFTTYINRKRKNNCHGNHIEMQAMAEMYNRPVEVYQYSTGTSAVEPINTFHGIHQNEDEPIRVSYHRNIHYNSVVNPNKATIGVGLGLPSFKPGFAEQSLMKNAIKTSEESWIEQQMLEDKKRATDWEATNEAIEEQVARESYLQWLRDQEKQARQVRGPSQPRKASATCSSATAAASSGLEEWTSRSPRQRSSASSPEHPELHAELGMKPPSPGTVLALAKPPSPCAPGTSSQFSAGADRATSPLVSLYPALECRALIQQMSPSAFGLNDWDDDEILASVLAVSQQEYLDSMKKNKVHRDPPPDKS
Summed up:
as §1

SMILES strings stand for the structures. Unmarked numbers belong to inactive results.

ATXN3, sequence (P54252 whole entry): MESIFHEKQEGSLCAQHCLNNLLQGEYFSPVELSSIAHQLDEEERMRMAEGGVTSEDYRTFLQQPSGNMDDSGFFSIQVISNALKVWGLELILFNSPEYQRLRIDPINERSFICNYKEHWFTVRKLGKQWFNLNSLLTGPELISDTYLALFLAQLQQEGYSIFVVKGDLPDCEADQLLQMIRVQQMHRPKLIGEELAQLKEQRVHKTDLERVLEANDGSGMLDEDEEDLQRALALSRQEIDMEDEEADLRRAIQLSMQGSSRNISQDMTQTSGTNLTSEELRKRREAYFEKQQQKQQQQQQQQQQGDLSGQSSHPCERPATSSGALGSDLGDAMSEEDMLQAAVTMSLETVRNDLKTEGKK
EIF3H, sequence (O15372 whole entry): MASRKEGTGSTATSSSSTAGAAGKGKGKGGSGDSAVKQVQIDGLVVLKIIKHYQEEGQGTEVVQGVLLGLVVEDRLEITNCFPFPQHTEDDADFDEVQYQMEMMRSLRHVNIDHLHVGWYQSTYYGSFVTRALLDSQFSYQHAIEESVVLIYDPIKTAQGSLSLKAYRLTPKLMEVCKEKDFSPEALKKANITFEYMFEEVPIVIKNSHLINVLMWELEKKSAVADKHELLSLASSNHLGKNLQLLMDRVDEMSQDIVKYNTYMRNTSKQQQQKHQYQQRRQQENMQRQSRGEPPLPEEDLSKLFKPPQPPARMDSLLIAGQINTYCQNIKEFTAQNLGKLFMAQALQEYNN
EIF3F, sequence (O00303 whole entry): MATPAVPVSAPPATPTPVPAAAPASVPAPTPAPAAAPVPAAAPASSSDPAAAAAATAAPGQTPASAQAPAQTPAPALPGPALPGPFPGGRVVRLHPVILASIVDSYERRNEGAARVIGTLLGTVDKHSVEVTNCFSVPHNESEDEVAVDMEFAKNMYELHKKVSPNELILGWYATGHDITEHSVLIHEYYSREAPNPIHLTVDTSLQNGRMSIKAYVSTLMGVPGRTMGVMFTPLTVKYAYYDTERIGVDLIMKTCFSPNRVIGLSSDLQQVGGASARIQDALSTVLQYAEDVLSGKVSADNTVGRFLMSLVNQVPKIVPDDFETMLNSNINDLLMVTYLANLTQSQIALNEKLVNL
OTUB1, sequence (Q96FW1 whole entry): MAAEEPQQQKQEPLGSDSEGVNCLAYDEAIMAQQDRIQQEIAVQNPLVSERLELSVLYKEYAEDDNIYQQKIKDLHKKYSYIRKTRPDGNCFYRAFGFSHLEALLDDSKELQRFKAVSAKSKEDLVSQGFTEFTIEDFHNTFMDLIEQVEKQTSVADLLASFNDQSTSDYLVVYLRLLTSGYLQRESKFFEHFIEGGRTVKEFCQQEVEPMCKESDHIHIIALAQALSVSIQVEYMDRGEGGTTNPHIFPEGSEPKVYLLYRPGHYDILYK

As for `O=C(CCl)N(C1CCCC1)C1CCS(=O)(=O)C1` (stereo unspecified), the “log2 ratio of Biotin-Ahx-Ub-VS probe labelling” value (“log2 ratio” for short) in the test with ALG13 is 0.338; with ATXN3, -0.109; with BAP1, -0.0673; in the test with EIF3F, -0.335; in the test with EIF3H, 0.00604; with FAM105A it was 0.169. The “log2 ratio” value was -0.343 with OTUB1, 0.0168 with OTUD4 and -0.379 in the test with OTUD5.
As to `Cl.O=C(CCl)N1CCCC(c2ncc[nH]2)C1` (stereo unspecified), the “log2 ratio” value in the test with ALG13 is 0.0212; with ATXN3 it was -0.259; in the test with BAP1 it was -0.246; with EIF3F it was -0.0106; with EIF3H it was 0.267; in the test with FAM105A, 0.0977. For the same compound, the results for the “log2 ratio” value with OTUB1, with OTUD4 and with OTUD5 were -0.0773, -0.288 and -0.22, respectively.
Consider `CS(=O)(=O)N1CCCN(C(=O)CCl)CC1`, for which the “log2 ratio” value with ALG13 was -0.306; with ATXN3 it was -0.428; with BAP1, -0.451; with EIF3F, -0.0174; in the test with EIF3H, 0.332; with FAM105A, -0.12. In addition, the “log2 ratio” value with OTUB1 was -0.478; with OTUD4, -0.3; with OTUD5, -0.335.
Regarding `Cc1c(NC(=O)CCl)c(=O)n(-c2ccccc2)n1C`, the “log2 ratio” value is 0.0604 with ALG13; -0.0623 with ATXN3; -1.12 (active) in the test with BAP1; -0.188 with EIF3F; 0.333 with EIF3H; -0.533 in the test with FAM105A. The “log2 ratio” value is -0.0746 with OTUB1, 0.11 with OTUD4 and -0.0203 with OTUD5.

Values taken from the supplement of paper PMC11732987, “Enantioselective OTUD7B fragment discovery through chemoproteomics screening and high-throughput optimisation” (Communications Chemistry, 2025).
